In PubChem BioAssay (EPA / NIEHS):
Values joined by “and” are separate entries in the source; they are usually repeats but may differ in a detail not shown here. Identical values can stand only once. Where a structure was tested more than once in an assay, its records may differ in their call. Active and inactive are the calls of the source. Rule for the calls: active = hit-call score of the fitted dose curve at least 0.9, where 1 is the maximum; inactive = score below 0.9.

Read-out: TIMP metallopeptidase inhibitor 2 (TIMP2), TIMP2 (gene 7077)
Test: BSK_KF3CT_TIMP2: BioMAP Diversity Plus: KF3CT Assay for TIMP metallopeptidase inhibitor 2 (TIMP2) Biomarker Activity (AID 2283071)
Settings: primary human keratinocytes with fibroblasts; actives raise or lower the signal
Experimental: BSK_KF3CT is a cell-based, multiplexed-readout assay that uses keratinocytes and foreskin fibroblasts, a human skin primary cell co-culture, with measurements taken at 24 hours after chemical dosing in a 96-well plate.BSK_KF3CT_TIMP2 is an assay component measured in the BSK_KF3CT assay. It measures TIMP-2 antibody related to regulation of gene expression using ELISA technology.Data from the assay component BSK_KF3CT_TIMP2 was analyzed into 1 assay endpoint. This assay endpoint, BSK_KF3CT_TIMP2, was analyzed with bidirectional fitting relative to DMSO as the negative control and baseline of activity. Using a type of binding reporter, gain or loss-of-signal activity can be used to understand changes in the signaling as they relate to the gene TIMP2. Furthermore, this assay endpoint can be referred to as a primary readout, because this assay has produced multiple assay endpoints where this one serves a signaling function. To generalize the intended target to other relatable targets, this assay endpoint is annotated to the protease inhibitor intended target family, where the subfamily is metalloproteinase inhibitor.
The levels of cell surface (or secreted, indicated by the prefix "s") biomarker endpoints were measured by ELISA. Overt cytotoxicity to cells in confluent adherent cultures (all systems other than the BT system) was assessed by measuring total protein levels using sulforhodamine B (SRB) staining in parallel cultures at the time of biomarker measurements, indicated as SRB endpoints. For proliferation assays for adherent cell types, individual cell types are cultured at sub-confluence and relative cell numbers quantified by SRB staining at time points optimized for each system (48 h: 3C and CASM3C systems; 72 h: BT and HDF3CGF systems; 96 h: SAg system). SRB was performed by staining cells with 0.1% SRB after fixation with 10% TCA and reading wells at 560 nm.Viability and proliferation of PBMC (T cells) was quantified by Alamar Blue reduction for the SAg and BT systems. For PBMC viability (referred to as PBMC Cytotoxicity within the assay endpoint names), cells were plated (75,000/well in a 96-well plate) and then chemical samples added for 1 h before addition of activators, SEB and TSST-1 (20 ng/mL final concentration each). Cells were incubated for 90 h. Then, Alamar Blue (20 uL/well) (Invitrogen, Cat DAL1100) was added for 6 h, and the plates were read with a fluorescence microplate reader at 546/580 nm (excitation/emission). For PBMC proliferation, cells were plated and activated as above but incubated for only 16 h prior to addition of Alamar Blue. Plates were read after 6 h.

Q: How did the outcome turn out when CC[C@H](C)[C@@H](C(=O)O)n1sc2ccccc2c1=O was run?
A: Its outcome is “inactive”.

Q: How did the AC50 turn out when CCCCCCCCCCCCc1ccccc1S(=O)(=O)O was run?
A: Its AC50 is 13.3 µM (active).

Q: For CC(O)CO (stereo not given), which outcome is on record?
A: The outcome was “inactive”.

Q: Which outcome does the source give for C#C[C@]1(O)CC[C@H]2[C@@H]3CCC4=CC(=O)CC[C@@H]4[C@H]3CC[C@@]21C here?
A: Its outcome is “inactive”.

Q: Which outcome does the source give for COCC(C)OCC(C)O (stereo not given) here?
A: The outcome was “inactive”.

Q: How did the outcome turn out when c1ccc2cc3c(ccc4ccccc43)cc2c1 was run?
A: The outcome was “inactive”.

Q: How did the AC50 turn out when OCCC(F)(F)C(F)(F)C(F)(F)C(F)(F)C(F)(F)C(F)(F)C(F)(F)C(F)(F)F was run?
A: The AC50 was 19.9 µM (active) and 14.6 µM (active).

Q: What about the outcome of the same compound?
A: Its outcome is “inactive”.

Q: Which AC50 does the source give for CN1CCN(c2ccccc2/C=C2\SCCN(c3ccc(Cl)c(Cl)c3)C2=O)CC1 here?
A: The AC50 was 28.1 µM (active).

Q: With CC(C)(C)c1ccc(O)c(C(C)(C)C)c1 as the compound, how does the AC50 read?
A: Its AC50 is 12 µM (active).

Q: Which outcome does the source give for OC1CCCCC1 here?
A: Its outcome is “inactive”.

Q: For O=C(O)c1ccccc1C(c1ccc(O)cc1)c1ccc(O)cc1, which outcome is on record?
A: Its outcome is “inactive”.

Q: CCc1ccc(CCOc2ccc(CC3SC(=O)NC3=O)cc2)nc1 (stereo not given) was tested. Which outcome did it give?
A: The outcome was “inactive”.

Q: For CCCCC(CC)COC(=O)CCCCC(=O)OCc1ccccc1 (stereo not given), which outcome is on record?
A: The outcome was “inactive”.

Q: For CN1CCC[C@H]1c1cccnc1, which outcome is on record?
A: Its outcome is “inactive”.

Q: ClC1=C(Cl)C(Cl)(Cl)C(Cl)=C1Cl was tested. Which AC50 did it give?
A: Its AC50 is 11.8 µM (active).

Q: For OCCC(F)(F)C(F)(F)C(F)(F)C(F)(F)C(F)(F)C(F)(F)F, which outcome is on record?
A: Its outcome is “inactive”.

Q: Which outcome does the source give for CCCCCCCCOC(=O)CCCCCCCCC(=O)OCCCCCCCC here?
A: Its outcome is “inactive”.

Q: N#C[C@@H]1CC(F)(F)CN1C(=O)CNC1CC2CCC(C1)N2c1ncccn1 (stereo not given in full) was tested. Which outcome did it give?
A: Its outcome is “inactive”.

Q: How did the AC50 turn out when CC1=C(/C=C/C(C)=C/C=C/C(C)=C/C(=O)O)C(C)(C)CCC1 was run?
A: The AC50 was 32.3 µM (active).

Q: How did the outcome turn out when O=[N+]([O-])c1ccc(O)cc1 was run?
A: The outcome was “inactive”.

Q: NC(=O)N(O)[C@@H]1C=C[C@H](Oc2cccc(Oc3ccc(F)cc3)c2)C1 was tested. Which outcome did it give?
A: The outcome was “inactive”.

Q: With C=C(C)C(=O)OCCC(F)(F)C(F)(F)C(F)(F)C(F)(F)C(F)(F)C(F)(F)F as the compound, how does the outcome read?
A: The outcome was “inactive”.

Q: For CC#C[C@]1(O)CC[C@H]2[C@@H]3CCC4=CC(=O)CCC4=C3[C@@H](c3ccc(N(C)C)cc3)C[C@@]21C, which outcome is on record?
A: The outcome was “inactive”.

Q: Which outcome does the source give for O=C(OCCOCCOC(=O)c1ccccc1)c1ccccc1 here?
A: The outcome was “inactive”.

Q: Which AC50 does the source give for CC[C@H](c1ccc(O)cc1)[C@@H](CC)c1ccc(O)cc1 here?
A: The AC50 was 31.6 µM (active).

Q: CCCCCCCCCCCCCCCS(=O)(=O)Oc1ccccc1 was tested. Which outcome did it give?
A: The outcome was “inactive”.

Q: With COC(=O)CCCCC(=O)OC as the compound, how does the outcome read?
A: Its outcome is “inactive”.

Q: How did the outcome turn out when C[C@@H]1C[C@H]2[C@@H]3CCC4=CC(=O)C=C[C@]4(C)[C@@]3(F)[C@@H](O)C[C@]2(C)[C@@]1(O)C(=O)COP(=O)(O)O was run?
A: The outcome was “inactive”.

Q: For CCCCCCCCCCCCCC[N+](C)(C)C, which AC50 is on record?
A: Its AC50 is 5.45 µM (active).

Q: Which outcome does the source give for CCCCCCC(=O)O here?
A: Its outcome is “inactive”.

Q: For CCCOc1sc(C(=O)N2CCC(c3cc(CN)ccc3F)CC2)c(C)c1Br, which AC50 is on record?
A: Its AC50 is 9.6 µM (active).

Q: With CC(=O)CC(C)(C)O as the compound, how does the outcome read?
A: The outcome was “inactive”.

Q: For Nc1cccc2c(N)cccc12, which outcome is on record?
A: The outcome was “inactive”.

Q: Which outcome does the source give for CCCCCCCC(=O)O here?
A: Its outcome is “inactive”.

Q: With FC(F)(I)C(F)(F)C(F)(F)C(F)(F)C(F)(F)C(F)(F)I as the compound, how does the AC50 read?
A: The AC50 was 13.2 µM (active) [middle of 5 runs].

Q: For COc1ccc([N+](=O)[O-])cc1N, which outcome is on record?
A: The outcome was “inactive”.

Q: How did the outcome turn out when COCC(C)O (stereo not given) was run?
A: Its outcome is “inactive”.

Q: With Cc1cc(C)c(O)c(C)c1 as the compound, how does the outcome read?
A: Its outcome is “inactive”.

Q: Which AC50 does the source give for O=C(O)Cc1cc(I)c(Oc2cc(I)c(O)c(I)c2)c(I)c1 here?
A: The AC50 was 13.4 µM (active).
